“And” between values parts separate entries of the source, which are not always exact repeats. Equal values may be shown once. Results filed as inconclusive are left out. Entries that show only a call come without a potency. More than one record can exist for a structure, and the calls need not agree. The source made the active and inactive calls. The call rests on the fitted dose curve; in most records, active means well fitted cell-killing curve with a large enough effect in the repeat runs; inconclusive means weak or mixed curves, or effect the other way; inactive means no such curve, though single readings can be large or run the other way.
Potency means the concentration at half of the fitted maximal effect.

The nature of this assay: qHTS assay to identify small molecule antagonists of the thyroid receptor (TR) signaling pathway - cell viability counter screen (AID 743064). Further: nearly all actives have a fitted effect of over 50% in size. The note with it: GH3.TRE-Luc viability, CellTiter-Fluor, 24 h; series mostly up to 70.3 µM; activity change, negative = cytotoxic: at the top concentration. From the text: National Center for Advancing Translational Sciences [NCATS]
NIH Chemical Genomics Center [NCGC]
U.S. Environmental Protection Agency [EPA]
National Institutes of Environmental Health Sciences [NIEHS]
National Toxicology Program [NTP]
U.S. Food and Drug Administration [FDA]
Thyroid receptor (TR), a nuclear hormone receptor, plays an important role in development, proliferation, differentiation, metabolism, brain function, and cardiovascular system. […] To profile the Tox21 10K compound library in TR signaling, a cell-based GH3-TRE-Luc assay (GH3.TRE-Luc cell line, developed by the laboratory of Dr. Albertinka J. Murk, Wageningen University) was used to measure the inhibition of TR. GH3 (rat pituitary tumor) cells stably expressing a TR activity sensor consisting of two TR response elements and a luciferase reporter gene. The cytotoxicity of the Tox21 compound library against the GH3.TRE-Luc cell line was tested in parallel by measuring the cell viability using CellTiter-Fluor assay (Promega, Madison, WI) in the same wells.
Tox21 Assay Protocol Summary:
GH3.TRE-Luc cells were dispensed at 1500 cells/4 uL/well into 1536-well white solid bottom plates using a Multidrop Combi dispenser (Thermo Fisher Scientific Inc., Waltham, MA). After the assay plates were incubated at 37 C for 4 hours, 23 nL of library compound or DMSO controls was transferred to the assay plates by a pintool station (Kalypsys, San Diego, CA), followed by addition of 1 ul of T3 (1 nM, final concentration in the wells) to stimulate TR transactivation. The assay plates were incubated at 37 C for 23.5 h, and then 1 uL of CellTiter-Fluor reagent (Promega, Madision, WI) of measuring cytotoxicity was added to each well using a Bioraptr Flying Reagent Dispenser (FRD) workstation (Beckman Coulter, Indianapolis, IN, USA). The plates were incubated at 37C and 5% CO2 for additional 30 min, and fluorescence intensity was measured by a ViewLux plate reader (PerkinElmer, Shelton, CT).
With `CN(C)CCCN1c2ccccc2Sc2ccc(Cl)cc21`, the Potency was 11.9 µM (active) and 19.3 µM (active). The same measure, in the same setting: next, `CC(C)[N+](C)(CCOC(=O)C1c2ccccc2Oc2ccccc21)C(C)C`: “inactive”; `Oc1ccc(C(c2ccc(O)cc2)C(Cl)(Cl)Cl)cc1`: 60.9 µM (active) and 61.1 µM (active); `Clc1ccc(Sc2cc(Cl)c(Cl)cc2Cl)cc1`: “inactive”. The same measure, in the same setting: the result for `Nc1ccc2c(c1)C(=O)c1ccccc1C2=O` reads “inactive”; that for `CC[C@]12CCCN3CCc4c(n(c5ccccc45)[C@@](O)(C(=O)OC)C1)[C@@H]32`, “inactive”; that for `COCCOCCOCCO`, “inactive”.

Take `COC(=O)C(C)Oc1ccc(Oc2ncc(C(F)(F)F)cc2Cl)cc1` (stereo not given): the “activity change, negative = cytotoxic” value was 2.13% (inactive). As for `C=CCCCCCCCCCC`, the Potency entry is “inactive”. Take `c1ccc2c(c1)ccc1ncccc12`: the “activity change, negative = cytotoxic” value was -0.34% (inactive). Same read-out and setting: the result for `CCC(Cc1c(I)cc(I)c(N)c1I)C(=O)O` (stereo not given) reads 13.2% [at 32.5 µM] (inactive); that for `C[C@]12CC[C@@H]3c4ccc(O)cc4CC[C@H]3[C@@H]1CC[C@@H]2O`, -15.9% (inactive). Turning to `CN(C)C`, the Potency result was “inactive”. With `Nc1ccc(N)c(Cl)c1`, the “activity change, negative = cytotoxic” value is -19.4% (inactive). Take `IC(I)I`: the Potency result is “inactive”. The same measure, in the same setting: next, `CC/C=C\C/C=C\C/C=C\CCCCCCCC(=O)O`: “inactive”; `Cc1ccc([N+](=O)[O-])c(C)c1`: “inactive”. Same read-out and setting: next, `CNC[C@H](O)c1ccc(O)c(O)c1`: “inactive”.

Take `CC1=CC(C)(C)Nc2ccccc21`: the “activity change, negative = cytotoxic” value is -23.1% (inactive).

Take `CCCCCC=O`: the Potency entry was “inactive”.

As for `O=C(O)c1cc(=O)[nH]c(=O)[nH]1`, the Potency entry was “inactive”. `FC(F)(F)C(Cl)Br` (stereo not given): the Potency entry was “inactive”. As for `c1ccc2cc3ccccc3cc2c1`, the Potency entry is “inactive”.

Regarding `CC(=O)[C@@]1(O)CC[C@H]2[C@@H]3C[C@H](C)C4=CC(=O)C=C[C@]4(C)[C@@]3(F)[C@@H](O)C[C@@]21C`, the Potency result is “inactive”. The same measure, in the same setting: the result for `c1ccc2c(c1)ccc1cc3c(ccc4ccccc43)cc12` reads “inactive”. For `C=C[C@H]1CN2CC[C@H]1C[C@H]2[C@H](O)c1ccnc2ccc(OC)cc12`, the Potency entry was “inactive and 43.3 µM (active)”. On to `COc1ccc(-c2coc3cc(O)cc(O)c3c2=O)cc1`, for which the “activity change, negative = cytotoxic” value was -26% (inactive). On to `C=C1C[C@H]2[C@@H]3C=C(C)C4=CC(=O)CC[C@]4(C)[C@H]3CC[C@]2(C)[C@@]1(OC(C)=O)C(C)=O`, for which the Potency entry is “inactive”. Still for that read-out and setting: the result for `CCC/C=C/C=O` reads “inactive”; that for `CCCCCC1C(=O)CCC1CC(=O)OC` (stereo not given), “inactive”. Still for that read-out and setting: the result for `C/C=C/C(=O)N(CC)c1ccccc1C` reads “inactive”; that for `CCC(=O)O[C@H]1[C@H](O[C@@H]2[C@@H](C)[C@H](O[C@H]3C[C@@](C)(OC)[C@@H](O)[C@H](C)O3)[C@@H](C)C(=O)O[C@H](CC)[C@@](C)(O)[C@H](O)[C@@H](C)C(=O)[C@H](C)C[C@@]2(C)O)O[C@H](C)C[C@@H]1N(C)C`, 13.3 µM (active) and 36.1 µM (active). Consider `C=CCOC(=O)C(=C)C`, for which the Potency result was “inactive”. Consider `CCO[Si](CCCNC(N)=O)(OCC)OCC`, for which the “activity change, negative = cytotoxic” value was -6.69% (inactive). `OC[C@H]1O[C@@H]2O[C@H]3[C@H](O)[C@@H](O)[C@@H](O[C@H]4[C@H](O)[C@@H](O)[C@@H](O[C@H]5[C@H](O)[C@@H](O)[C@@H](O[C@H]6[C@H](O)[C@@H](O)[C@@H](O[C@H]7[C@H](O)[C@@H](O)[C@@H](O[C@H]1[C@H](O)[C@H]2O)O[C@@H]7CO)O[C@@H]6CO)O[C@@H]5CO)O[C@@H]4CO)O[C@@H]3CO`: the Potency result was “inactive”.

As for `Cc1ccc(S(=O)(=O)O)cc1C`, the Potency entry was “inactive”. On the same count and under the same terms, next, `CC(=O)Nc1ccc2c(c1)Cc1cc(NC(C)=O)ccc1-2`: “inactive”; `CC1(C)O[C@@H]2C[C@H]3[C@@H]4C[C@H](F)C5=CC(=O)C=C[C@]5(C)[C@@]4(F)[C@@H](O)C[C@]3(C)[C@]2(C(=O)CO)O1`: “inactive”; `CC(C)[C@@H]1CC[C@@H](C)CC1=O`: “inactive”. On the same count and under the same terms, the result for `O=C(O)c1ccc(O)cc1` reads “inactive”.
